L3MBTL1 block – inhibitors of human L3MBTL1 | Q9Y468 | AlphaScreen L3MBTL1–H3K9me1 peptide binding | Potency, µM (titrated, usually from 57.1 µM), hits mostly inhibitors | actives 0.66% (n = 230,000); also: nearly all actives have a fitted effect of over 60% in size
Target sequence (Q9Y468 whole entry, looked up): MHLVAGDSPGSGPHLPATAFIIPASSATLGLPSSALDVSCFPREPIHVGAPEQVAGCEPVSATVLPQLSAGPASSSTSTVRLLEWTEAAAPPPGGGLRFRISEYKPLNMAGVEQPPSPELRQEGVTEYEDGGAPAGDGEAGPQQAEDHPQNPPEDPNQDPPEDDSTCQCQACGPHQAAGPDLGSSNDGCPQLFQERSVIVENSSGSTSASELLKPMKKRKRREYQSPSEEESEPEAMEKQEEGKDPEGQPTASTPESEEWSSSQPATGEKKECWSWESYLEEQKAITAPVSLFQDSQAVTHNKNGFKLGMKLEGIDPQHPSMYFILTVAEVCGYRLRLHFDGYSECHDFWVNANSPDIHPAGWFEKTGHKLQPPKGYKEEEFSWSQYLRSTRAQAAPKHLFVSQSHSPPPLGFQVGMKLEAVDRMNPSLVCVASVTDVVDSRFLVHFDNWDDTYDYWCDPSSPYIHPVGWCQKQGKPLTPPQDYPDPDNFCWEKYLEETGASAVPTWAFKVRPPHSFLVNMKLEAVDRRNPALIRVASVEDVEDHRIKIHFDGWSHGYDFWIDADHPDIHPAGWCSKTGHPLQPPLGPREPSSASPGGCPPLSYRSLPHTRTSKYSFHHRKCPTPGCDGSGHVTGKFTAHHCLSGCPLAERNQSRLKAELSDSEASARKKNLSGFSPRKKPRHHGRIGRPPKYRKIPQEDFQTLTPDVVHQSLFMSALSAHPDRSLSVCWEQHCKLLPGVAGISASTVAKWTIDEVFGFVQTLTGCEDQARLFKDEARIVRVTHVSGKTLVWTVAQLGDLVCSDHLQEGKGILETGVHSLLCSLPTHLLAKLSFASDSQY
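AlphaScreen assay: L3MBTL1 (50 nM final) was preincubated 30 min at room temperature with biotinylated H3(1-15)K9me1 peptide (75 nM final), then 30 min with library compounds; streptavidin donor and nickel chelate acceptor beads (10 ug/mL final) added, 30 min dark.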
G9a inh – inhibitors of human histone lysine methyltransferase G9a | G9a H3K9 monomethylation, AlphaScreen, 2 h | actives 8.8% (n = 350,000) | Q96KQ7 | AID 504332 | Potency, µM (highest dose often 102 µM), actives largely listed as inhibitors; also: nearly all actives have a fitted effect of over 75% in size
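Using a bead-based AlphaScreen, monomethylated H3K9 product from 2 h room-temperature reactions (G9a 20 nM, peptide 500 nM, SAM 20 uM) was detected with 0.5 ug/mL rabbit anti-H3K9me1 antibody.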
JMJD2A Tudor – JMJD2A Tudor domain (human) inhibition | AlphaScreen JMJD2A-Tudor / H3K4me3 peptide binding | actives 4.4% (n = 390,000) | Potency, µM (top dose mostly 114 µM), usual class: inhibitors | O75164; also: nearly all actives have a fitted effect of over 50% in size
HP1b chromo inh – blocks HP1-beta chromodomain binding to methylated histone tails; AlphaScreen HP1-beta / biotin-H3K9me3 peptide binding; actives 0.56% (n = 390,000); Potency, µM (series often up to 114 µM), hits mostly inhibitors; P83916; AID 540317; also: nearly all actives have a fitted effect of over 70% in size
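AlphaScreen: HP1-beta (50 nM) preformed 30 min with biotin-H3(1-18)K9me3 peptide (50 nM) in PBS pH 7.4, 0.01% Tween-20. Compound added for 30 min at RT, then streptavidin donor/nickel chelate acceptor beads (10 ug/mL) for 30 min.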
Sfp PPTase inh – inhibitors of Bacillus subtilis Sfp phosphopantetheinyl transferase; Q9F4F7; Biochemical Sfp PPTase activity, qHTS; Potency, µM, most hits filed as inhibitors; actives 3.5% (n = 310,000); AID 1490;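 also: the enzyme is Sfp with the accession as filed and its product quenches rhodamine fluorescence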
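With Hepes-Na pH 7.6 buffer containing 10 mM MgCl2, Sfp (15 nM) modified BHQ-2-YbbR (12.5 uM) using rhodamine-CoA (5 uM). Two reads 30 minutes apart at 525/598 nm yielded each well's rate.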
BAZ2B inh – BAZ2B (human) inhibition; AlphaScreen BAZ2B-H3K14Ac peptide displacement; actives 4.4% (n = 360,000); Q9UIF8; Potency, µM (titrated, usually from 114 µM), actives largely listed as inhibitors; also: nearly all actives have a fitted effect of over 60% in size
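Inhibition is scored as reduced AlphaScreen emission. The BAZ2B/b-H3(5-23)K14Ac complex (50 nM each) in PBS pH 7.4, 0.01% Tween-20 meets compound (up to 110 uM) for 30 min at RT before bead addition.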
Each line names hits and unclear results; the compound was inactive in the other large screens. An excerpt weighted towards active compounds, which were near 12% of everything screened. Calls follow the shape of the dose curve; as a rule, active = well fitted curve in the direction sought with a large enough effect; inconclusive = small, poorly fitted or top-dose-only effect, or another doubt; inactive = no such curve, though single readings can be large; an effect the other way counts as inactive or inconclusive.

CC(=O)N1CCC2(CC1)CCN(c1ccc(-c3ccccc3)cc1)CC2	Sfp PPTase inh 56.2µM (no result: L3MBTL1 block, JMJD2A Tudor, HP1b chromo inh, BAZ2B inh)
CC(C)CN1C(=O)CC(Sc2ccccc2C(=O)O)C1=O (stereo not drawn)	G9a inh 1.12µM (no result: L3MBTL1 block)
COc1cccc(-c2csc(NC3OC(=O)c4c3ccc(OC)c4OC)n2)c1 (stereo not drawn)	BAZ2B inh 79.4µM (no result: G9a inh)
CCc1ccc(-n2c(CCC(=O)O)ccc2-c2cccs2)cc1	G9a inh 10µM, JMJD2A Tudor inconclusive, HP1b chromo inh inconclusive, BAZ2B inh inconclusive (no result: L3MBTL1 block, Sfp PPTase inh)
Cc1ccc(C(C2C(=O)CC(C)(C)CC2=O)C2C(=O)CC(C)(C)CC2=O)s1	G9a inh 44.7µM, Sfp PPTase inh 50.1µM, BAZ2B inh inconclusive
COc1ccccc1OCc1nc(C#N)c(NCCCn2ccnc2)o1	G9a inh inconclusive, BAZ2B inh inconclusive
O=C(CSc1n[nH]c(-c2ccccn2)n1)Nc1ccc(Cl)cc1	JMJD2A Tudor 10µM, BAZ2B inh 5µM (no result: L3MBTL1 block)
CC(C)(C)NC(=O)c1nn2c(C(F)(F)F)cc(-c3ccccc3)nc2c1Br	none
COc1ccc(-n2nc(C(=O)O)c3csc(N)c3c2=O)cc1	JMJD2A Tudor 79µM (no result: L3MBTL1 block, G9a inh, HP1b chromo inh, Sfp PPTase inh, BAZ2B inh)
CCOc1cc(CNCCN2CCOCC2)ccc1OCc1ccccc1Cl	G9a inh 50.1µM, Sfp PPTase inh inconclusive
COCCn1c(SCCN2CCCCC2)nc2ccccc2c1=O	G9a inh inconclusive, JMJD2A Tudor 2.2µM, HP1b chromo inh inconclusive, BAZ2B inh inconclusive
Cc1cccc(-c2nn3c(=O)cc(CN4CCN(C(=O)/C=C/c5ccccc5)CC4)nc3s2)c1	none (no result: L3MBTL1 block, Sfp PPTase inh)
CCOC(=O)NC(=S)Nc1ccc(OC)cc1	none
OC(COc1ccc(Cl)c2ccccc12)CN1CCN(c2ccccn2)CC1 (stereo not drawn)	JMJD2A Tudor inconclusive, HP1b chromo inh inconclusive, Sfp PPTase inh 79µM, BAZ2B inh inconclusive
O=C(CN1C(=O)NC2(CCCC2)C1=O)OCCOc1cccc(Cl)c1	none (no result: Sfp PPTase inh)
COc1ccc(NC2CCCN(C(=O)c3csc(C(C)C)n3)C2)cc1 (stereo not drawn)	none (no result: L3MBTL1 block)
Cc1csc(NC(=O)CSc2sc3c(O)cc(=O)[nH]c3c2C#N)n1	G9a inh 50µM, Sfp PPTase inh inconclusive, BAZ2B inh inconclusive (no result: L3MBTL1 block)
COc1cccc(/C=C2\SC(=S)N(N3CCOCC3)C2=O)c1OC	L3MBTL1 block inconclusive, G9a inh inconclusive, JMJD2A Tudor inconclusive, HP1b chromo inh inconclusive, BAZ2B inh 18µM
CC(c1ccccc1)n1c(-c2ccncc2)n[nH]c1=S (stereo not drawn)	G9a inh 2.5µM, JMJD2A Tudor 18µM (no result: L3MBTL1 block)
Cn1c(=O)c2c(nc(CN3CCN(C(=O)c4ccco4)CC3)n2Cc2ccc(F)cc2)n(C)c1=O	G9a inh inconclusive (no result: L3MBTL1 block)
Cc1cc(S(=O)(=O)N2CCN(CC(=O)N(C)Cc3ccccc3)CC2)ccc1Br	G9a inh 56µM (no result: Sfp PPTase inh)
COc1cc(CNc2ccc(S(N)(=O)=O)cc2)ccc1OCc1ccccc1F	none (no result: L3MBTL1 block, G9a inh, Sfp PPTase inh, BAZ2B inh)
O=C(CN1C(=O)NC2(CCc3ccccc32)C1=O)NCCc1ccccc1 (stereo not drawn)	none (no result: Sfp PPTase inh)
S=c1[nH]nc(-c2cccs2)n1/N=C/c1cn(-c2ccccc2)nc1-c1ccccc1	JMJD2A Tudor inconclusive, HP1b chromo inh inconclusive, BAZ2B inh inconclusive
CC(C)Oc1ccc(-c2cc(=O)[nH]c(=O)[nH]2)cc1	none
COc1ccccc1CCNc1ncnc2nc[nH]c12	none (no result: L3MBTL1 block, G9a inh, Sfp PPTase inh, BAZ2B inh)
N#CC12CCCCC1CC1CCCCC1(C#N)N2N (stereo not drawn)	G9a inh inconclusive, Sfp PPTase inh 79µM
CCOC(=O)c1c(NC(=S)Nc2cccnc2)sc(C)c1C	G9a inh 44.7µM, BAZ2B inh inconclusive (no result: L3MBTL1 block)
COc1ccc(NC2CCCN(C(=O)c3ccc(OC)cc3OC)C2)cc1 (stereo not drawn)	BAZ2B inh inconclusive (no result: L3MBTL1 block, G9a inh)
Cn1c(SCC(N)=O)nc2c([nH]c3ccccc32)c1=O	none (no result: L3MBTL1 block, Sfp PPTase inh)

Compound activity: PubChem, National Center for Advancing Translational Sciences (NCATS)
